EPAC2 antag = qHTS for Antagonist of cAMP-regulated guanine nucleotide exchange factor 2 (EPAC2): primary screen; Rap guanine nucleotide exchange factor 4 (Homo sapiens), Q8WZA2; Potency, µM (top dose mostly 114 µM), without a hit: at the highest dose activity, negative = inhibition, most hits filed as inhibitors; hit rate 0.18% among 360,000; EPAC2 GEF exchange of Rap1B-BODIPY-GDP, fluorescence; also: % is scaled to controls: 0 for no effect and ±100 for the full control effect; nearly all actives have a fitted effect of over 45% in size
EPAC2 ag = qHTS for Agonist of cAMP-regulated guanine nucleotide exchange factor 4 (EPAC2): primary screen | Potency, µM (highest dose often 154 µM), for inactives: at the top dose activation, usual class: activators | hit rate 0.079% among 360,000 | Rap guanine nucleotide exchange factor 4 (Homo sapiens), Q8WZA2 | EPAC2 activation, biochemical qHTS; response scale: 100% = 6.5 mM cAMP response | AID 720711, 2013; also: nearly all actives have a fitted effect of over 50% in size
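Compounds were added across a concentration range to EPAC2 (100 nM), RAP1B-BODIPY-GDP (250 nM) and GDP (50 uM). After 5 min at room temperature, fluorescence was recorded at 5-min intervals for 30 min.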
EPAC1 antag = qHTS for Antagonist of cAMP-regulated guanine nucleotide exchange factor 3 (EPAC1): primary screen; AID 720709, 2013; EPAC1 GEF assay, Rap1b-BODIPY-GDP exchange fluorescence; Potency, µM (highest dose often 115 µM), inactives show top-dose activity change, negative = inhibition, usual class: inhibitors; Rap guanine nucleotide exchange factor 3 (Homo sapiens), O95398; hit rate 0.14% among 360,000;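 also: plate controls were vehicle for no effect and positive control for full effect; nearly all actives have a fitted effect of over 50% in size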
VDR inh = Inhibitors of the vitamin D receptor (VDR): qHTS. Vitamin D3 receptor (Homo sapiens), P11473. VDR-SRC2-3 peptide fluorescence polarization, 2 h. Potency, µM, inactives show max response, negative = inhibition, actives largely listed as inhibitors. hit rate 0.93% among 400,000. AID 504847, 2011; also: % is scaled to controls: 0 for no effect and ±100 for the full control effect
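Signal is fluorescence polarization, reporting how far test compounds block the interaction of VDR with the SRC2-3 coregulator peptide after a 2 h room-temperature incubation.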
EPAC1 agonist = qHTS for Agonist of cAMP-regulated guanine nucleotide exchange factor 3 (EPAC1): primary screen. Rap guanine nucleotide exchange factor 3 (Homo sapiens), O95398. EPAC1 agonist qHTS, biochemical assay; response scale: 100% = response to 6.5 mM cAMP. Potency, µM (highest dose often 154 µM), inactives show at the top dose activation, actives largely listed as activators. hit rate 0.073% among 360,000. AID 720707, 2013; also: nearly all actives have a fitted effect of over 60% in size
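Fluorescent GDP-exchange assay: 100 nM EPAC1 with 250 nM Rap1B preloaded with BODIPY-GDP and 50 uM GDP; compounds tested as concentration series, 5 min at room temperature, then read every 5 min for 30 min (ex 480/em 540 nm); normalized to 6.5 mM cAMP.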
USP1-UAF1 inh = Inhibitors of USP1/UAF1: Primary Screen; Ubiquitin carboxyl-terminal hydrolase 1 (Homo sapiens), O94782; recombinant USP1/UAF1, Ub-Rhodamine cleavage fluorescence; Potency, µM (top dose mostly 57.1 µM), without a hit: at the top dose activity change, negative = inhibition, hits mostly inhibitors; hit rate 0.23% among 390,000; AID 743255, 2014; also: % is scaled to controls: 0 for no effect and ±100 for the full control effect; nearly all actives have a fitted effect of over 60% in size
Target sequence (O94782 whole entry, looked up): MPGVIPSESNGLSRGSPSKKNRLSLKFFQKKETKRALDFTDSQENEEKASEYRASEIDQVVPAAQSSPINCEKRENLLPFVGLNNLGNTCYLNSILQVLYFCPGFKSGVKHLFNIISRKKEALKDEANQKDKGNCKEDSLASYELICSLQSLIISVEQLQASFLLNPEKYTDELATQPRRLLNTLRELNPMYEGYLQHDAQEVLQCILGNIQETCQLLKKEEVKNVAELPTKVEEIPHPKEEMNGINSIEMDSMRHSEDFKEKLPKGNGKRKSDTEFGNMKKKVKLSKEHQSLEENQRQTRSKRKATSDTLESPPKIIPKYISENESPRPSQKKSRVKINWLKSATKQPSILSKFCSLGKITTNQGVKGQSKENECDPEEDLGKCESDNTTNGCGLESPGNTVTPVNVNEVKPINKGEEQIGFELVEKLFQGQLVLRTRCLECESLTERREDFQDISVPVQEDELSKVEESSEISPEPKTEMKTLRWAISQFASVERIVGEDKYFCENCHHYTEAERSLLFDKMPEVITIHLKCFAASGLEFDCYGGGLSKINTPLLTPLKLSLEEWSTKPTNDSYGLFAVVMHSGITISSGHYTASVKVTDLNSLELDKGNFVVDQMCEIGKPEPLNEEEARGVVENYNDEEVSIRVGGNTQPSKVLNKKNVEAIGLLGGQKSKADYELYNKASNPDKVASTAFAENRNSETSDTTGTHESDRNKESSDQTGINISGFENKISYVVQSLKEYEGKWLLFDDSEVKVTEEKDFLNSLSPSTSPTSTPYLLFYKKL
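Step one: compound is pinned into 1nM USP1/UAF1 in HEPES pH 7.8 buffer with TCEP. Step two: 15 min room-temperature incubation. Step three: Ub-Rho (150nM final) starts cleavage, tracked by fluorescence over six one-minute reads.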
* hit, by the source's call; ? = inconclusive; / = not tested or not shown; ! = a repeat was not active; [ ] = remark or other dose. Most compounds without a hit are left out; they make up all but 1.2% or so of the library. Calls follow the shape of the dose curve; as a rule, active = well fitted curve in the direction sought with a large enough effect; inconclusive = small, poorly fitted or top-dose-only effect, or another doubt; inactive = no such curve, though single readings can be large; an effect the other way counts as inactive or inconclusive. Potency is read from the fitted curve at half-maximal effect.

SMILES	EPAC2 antag	EPAC2 ag	EPAC1 antag	VDR inh	EPAC1 agonist	USP1-UAF1 inh
c1ccc2sc(C3(N4CCCCC4)CCCCC3)cc2c1	/	/	/	8.3%	/	/
Cn1cccc1/C=C1/C(=O)NC(=S)N(Cc2ccc(F)cc2)C1=O	-0.3%	3.1%	15.8µM*	?	-11.7%	-28.9%
Cc1cc2c(C(F)(F)F)cc(=O)oc2c2c1NCCC2	23.5%	?	0.4%	-0.9%	19.1%	?
Cc1c(F)c(F)c(COC(=O)C2C(/C=C(\Cl)C(F)(F)F)C2(C)C)c(F)c1F (stereo not given)	/	/	/	-4.1%	/	/
COc1cccc2c1C13CC[N+]4(CC5CC5)CO[C@]1(CCC(=O)C3)C4C2	/	/	/	10.3%	/	/
CSc1nc(N)c(N=Nc2ccc([As](=O)(O)O)cc2)c(=O)[nH]1	-10.2%	-4.7%	-8.8%	50.1µM*	-0.6%	-13.1%
CC1(C)C2C[C@@H](O)[C@]3(C)C(CC[C@@]4(C)[C@H](c5ccoc5)C[C@H]5O[C@]543)[C@@]2(C)[C@@H](O)C[C@H]1O (stereo not given in full)	/	/	/	-5.0%	/	/
NC(=NCCc1ccc(I)cc1)SCCCc1cnc[nH]1	/	/	/	1.9%	/	/
Cc1ccc(N2C(=O)NC(=O)/C(=C\c3cccn3C(C)(C)C)C2=O)cc1	7.4%[57.1 µM]	-15.6%	-10.7%	-8.4%	-11.9%	-17.0%
Nc1c([N+](=O)[O-])ccc(Oc2ccccc2)c1Cl	/	/	/	3.0%	/	/
COC(=O)C1=C(C(=O)OC)C2OC1c1cc3ccccc3cc12	4.0%	10.8%	-3.0%	8.91µM*	9.7%	-14.6%
CCN(CC)C(=O)c1ccc2c(c1)C1C=CCC1C(C(=O)O)N2 (stereo not given)	38.0%	6.0%	-14.0%	?	20.5%	25.1µM*
O=C1NC(=O)N(Cc2ccccc2)C(=O)/C1=C\N1CCCc2ccccc21	13.5%	9.2%	1.0%	35.5µM*	4.7%	-17.9%
NC(=O)O	/	/	/	8.9%	/	/
C[C@]12CC[C@H]3C(=CCc4cc(O)ccc43)[C@@H]1CCC2=O	-27.1%	5.9%	-15.9%	-12.5%	-5.1%	8.1%
C[C@@H]1Cc2c(Cl)cc(C(=O)N[C@H](Cc3ccccc3)C(=O)O)c(O)c2C(=O)O1	/	/	/	-7.4%	/	/
O=C1NC(=O)C(=Cc2ccc(SC3CCCCC3)o2)C(=O)N1	10.5%	-2.4%	-19.3%	?	-14.0%	?
Cc1ccc(N2C(=O)NC(=O)/C(=C/C=C/c3ccco3)C2=O)cc1	-4.7%	15.2%	-12.2%	25.1µM*	7.8%	-1.1%
C[C@@H](C1CC[C@@]2(O)C3=CC(=O)[C@@H]4C[C@@H](O)[C@@H](O)C[C@]4(C)[C@H]3CC[C@]12C)[C@H](O)CCC(C)(C)O (stereo not given in full)	/	/	/	-11.3%	/	/
NCCCP(=O)(O)CC1CCCCC1	/	/	/	5.1%	/	/
CCC[C@@H]1CC2=CC(=O)CC[C@]2(C)[C@@H]2CC[C@@]3(C)[C@H](CC[C@]3(O)CCC(=O)O)[C@H]12	/	/	/	-29.2%	/	/
O=c1cc(C(F)(F)F)c2cc3c4c(c2o1)CCCN4CCC3	20.6%	44.7µM*	99.0%	-10.8%	?	375.3%
COC[C@H]1OC(=O)c2coc3c2[C@@]1(C)C1=C(C3=O)C2CCC(=O)[C@@]2(C)C[C@H]1OC(C)=O (stereo not given in full)	/	/	/	44.7µM*!	/	/
CC(CO)NC(=O)C1C=C2c3cccc4[nH]cc(c34)C[C@H]2N(C)C1 (stereo not given in full)	/	/	/	-13.2%	/	/
CC[C@@H](CO)NC(=O)[C@H]1C=C2c3cccc4c3c(cn4C)C[C@H]2N(C)C1	/	/	/	31.6µM*	/	/
SMILES	EPAC2 antag	EPAC2 ag	EPAC1 antag	VDR inh	EPAC1 agonist	USP1-UAF1 inh
COc1cccc2c1C(=O)c1c(O)c3c(c(O)c1C2=O)CC(O)(C(C)=NO)CC3OC1CC(N)C(O)C(C)O1 (stereo not given)	36.6%	11.0%	10.4%	-8.6%	6.0%	25.1µM*
CN1/C(=C\C=C2C(=O)NC(=S)NC2=O)C(C)(C)c2ccccc21	199.8%	50.1µM*	130.6%	57.2%	?	?
C[C@H](NC(=O)[C@@H](N)Cc1ccc(O)cc1)C(=O)N[C@@H](Cc1ccccc1)C(=O)N[C@@H](Cc1ccccc1)C(N)=O	/	/	/	0.9%	/	/
Brc1c(NC2=NCCN2)ccc2nccnc12	/	/	/	44.7µM*	/	/
O=C1NC(=O)C(=Cc2ccc(-c3ccccc3[N+](=O)[O-])o2)C(=O)N1	3.0%	15.4%	?	39.8µM*	10.0%	-5.5%
Cc1ccccc1N1C(=O)NC(=O)/C(=C/c2ccc(N3CCOCC3)o2)C1=O	-20.1%	-9.2%	24.8%	-3.6%	18.5%	25.1µM*
CC(C)c1cc2c(c(O)c1O)[C@@]1(C(=O)O)CCCC(C)(C)[C@@H]1CC2	/	/	/	20µM*	/	/
C=C(C)[C@H]1[C@H]2OC(=O)[C@@H]1[C@]1(O)C[C@H]3O[C@]34C(=O)O[C@H]2[C@@]14C	/	/	/	20.1%	/	/
CCC(C)c1ccc(N2C(=O)NC(=O)/C(=C/c3cccn3CCOc3ccc(C)cc3)C2=O)cc1 (stereo not given)	-2.2%	-30.6%	44.7µM*	26.1%	-22.9%	1.3%
CCC(Sc1ccccc1)C(=O)OC1CC2CCC(C1)N2C (stereo not given)	/	/	/	-0.7%	/	/
CNS(=O)(=O)c1ccc(-c2ccc(C=C3C(=O)NC(=O)NC3=O)o2)cc1	23.1%	3.3%	-1.9%	44.7µM*	-30.0%	?
COC[C@H]1OC(=O)c2coc3c2[C@@]1(C)C1=C(C3=O)[C@H]2CCC(=O)[C@@]2(C)C[C@H]1OC(C)=O	/	/	/	31.6µM*	/	/
O=C(CN1C(=O)S/C(=C\C=C\c2ccccc2)C1=O)Nc1ccccc1C(=O)O	-19.0%	-5.3%	?	79.4µM*	1.3%	?
CCOP(=S)(OCC)O/N=C(\C#N)c1ccccc1Cl	/	/	/	22.4µM*	/	/
O=C1NC(=O)N(Cc2ccccc2)C(=O)/C1=C\c1ccco1	-2.9%	-2.5%	?	-3.0%	-15.2%	-14.9%
CC(C)c1cc2c(c(O)c1O)[C@]1(C(=O)O)CCCC(C)(C)C1CC2 (stereo not given in full)	/	/	/	44.7µM*	/	/
